From PubChem BioAssay (NCI) come the findings set out here.

Compounds without any hit were thinned out: in the full panel of roughly 83,000, 20% have a hit.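 Interpretation: 100, growth as untreated; towards 0, rising growth inhibition; 0, no net growth; 0 to -100, cell death. Compounds scoring below 10 were considered active.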 A number with no mark means an inactive call. Active and inactive are the calls of the source.

The experiment relates to MDA-MB-468 breast. Description: NCI-60 one-dose screen, 48 h (100 = growth as untreated, 0 = no growth, -100 = all killed). To be noted: 10 µM unless noted.
On to `C#CCNC(=O)[C@H](Cc1ccccc1)NC(=O)[C@]12CC[C@@H](C(=C)C)[C@@H]1[C@H]1CC[C@@H]3[C@@]4(C)CCC(=O)C(C)(C)[C@@H]4CC[C@@]3(C)[C@]1(C)CC2`, for which the growth is 63.7%.

As to `C=C(C)[C@@H]1CC[C@]2(C(=O)N=C=S)CC[C@]3(C)[C@H](CC[C@@H]4[C@@]5(C)CCC(=O)C(C)(C)[C@@H]5CC[C@]43C)[C@@H]12`, the growth was 11.2%.

Regarding `Nc1nc(Br)nc2c1ncn2C1CC(O)C(CO)O1` (configuration not stated), the growth is 100%.

With `CC(C)C[C@H](NC(=O)/C=C/Cn1ccc2ccccc2c1=O)B(O)O`, the growth is -6.84% (active).

With `Cc1cc(C#Cc2ccc(C(C)(C)C)cc2)ccc1-n1c(/C=C/c2c(Cl)cccc2Cl)nc2ccccc2c1=O`, the growth is 91.1%.

Consider `OC(c1cccc(-n2ccc(C(F)(F)F)n2)c1)c1cnccc1NC1CCCCCC1` (configuration not stated), for which the growth is -59.4% (active).

With `CC(C)(c1ccc(OCC(O)CNCc2ccco2)cc1)c1ccc(OCC(O)CNCc2ccco2)cc1` (configuration not stated), the growth is 98.1%.

As for `CC/C(=C(/c1ccc(O)cc1)c1ccc(OCCN2CCCCC2)cc1)c1ccc(OC)cc1`, the growth was 60.7%.

As to `CCCCNc1nnc2n(Cc3ccccc3)c(=O)c3c4c(sc3n12)CCCC4`, the growth was 34.7%.

For the compound `CC1=C[C@H]2c3c(c(O)c(O)c4oc(-c5ccccc5)cc(=O)c34)[C@H](c3cc(O)c(O)c4oc(-c5ccccc5)cc(=O)c34)[C@H]2C(C)(C)C1`, the growth was 14.2%.

Regarding `Nc1ncnc2c1N=C(c1ccc3c(c1)OCO3)CC(c1cccc(Nc3ccnc4cc(Cl)ccc34)c1)N2` (configuration not stated), the growth is 33.2%.

Regarding `NNC(=S)N/N=C/c1ccccn1`, the growth was 8.55% (active).
